In ChEMBL document CHEMBL4513216, “Probing the Open Global Health Chemical Diversity Library for Multistage-Active Starting Points for Next-Generation Antimalarials” (ACS Infect Dis, 2020):
In all, about 69,000 compounds went through this assay and about 8,600 (12%) showed an effect of 50% or more. Shown is part of a subset that was picked to be rich in strong results.

The compounds below were run on Plasmodium berghei (assay: Screen against P. berghei liver stage (PbLuc), transformed with Luciferase, at 10uM). Details: tested at 10 uM.
Format: functional, HepG2

Compared with `Cc1nc(CN2Cc3nccn3CC(COCC3CC3)C2)cs1` (configuration not stated), `Cc1nc2n(n1)CC(NCc1csc(-c3ccsc3)n1)CC2` (configuration not stated) is lower in INHIBITION: 41.2% for the first, 22.55% for the second.

First: CNC(=O)CN1CCOCC12CCN(CCc1ccccc1)CC2
Second: Cc1ccccc1C(=O)N1C[C@@H](O)[C@H](N2CCOCC2)C1
The INHIBITION of the first is higher: 38.1% for the first, 33.25% for the second.

Going from `COc1c(C2CCCN2CC(=O)Nc2nccs2)c(C)nn1C` (configuration not stated) to `COc1cnc(C2(O)CCN(C(=O)c3scnc3C)CC2)c(OC)n1`, the INHIBITION rises from -24.7% to 36.7%.

Going from `Cc1ccc(C2CN(C(=O)c3ccn(C)c(=O)c3)CCO2)nc1` (configuration not stated) to `Cn1ccc(C(=O)N2CCOC(c3ccccn3)C2)cc1=O` (configuration not stated), the INHIBITION falls from 44.8% to -5.71%.

First: Cn1ccc(C(=O)N2CCOC(c3ccccc3)C2)cc1=O (configuration not stated)
Second: O=C(c1ccc2c(c1)COC2)N1CCCC(n2cncn2)C1 (configuration not stated)
The INHIBITION of the first is higher: 50.5% for the first, 0.411% for the second.

Going from `Cc1cc(-n2cncn2)n2ncnc2n1` to `Cc1cc(C)n(CC(=O)NCc2ccccn2)n1`, the INHIBITION falls from 47.1% to 3.58%.

Compared with `CC(C)N(CCC#N)C(=O)c1cnc(-c2ccc3c(c2)OCO3)s1`, `Cc1ocnc1C(=O)Nc1ccc(-c2nnc(N(C)C)o2)cc1` is lower in INHIBITION: -73.9% for the first, -128% for the second.

Compared with `CC(C)c1nnc2n1CC(CNCc1nnc(C(C)(C)C)o1)CC2` (configuration not stated), `CC(=O)N[C@@H]1CN(C(=O)c2csc(C(C)C)n2)C[C@H]1C(C)C` is higher in INHIBITION: 3.77% for the first, 9.87% for the second.

First: CCN1CCN(c2nc3cn(-c4cnn(CC)c4)c(=O)c-3c[nH]2)CC1
Second: CCN1CCN(c2ccc(CNC(=O)c3sccc3C)cn2)CC1
The INHIBITION of the first is higher: 36.6% for the first, -23.8% for the second.

Compared with `CC(=O)N1C[C@H](NC(=O)c2csc(C(C)C)c2)[C@@H](C(C)C)C1`, `CC(=O)N1C[C@H](NC(=O)c2ccnc(N)c2)[C@@H](C(C)C)C1` is lower in INHIBITION: 51.1% for the first, 19.1% for the second.

Going from `CC(C)CN1CC[C@@H]2[C@@H]1CCN2C(=O)N(C)C` to `COCC(=O)N1CC[C@H]2[C@H]1CCN2CC(C)C`, the INHIBITION rises from 3.88% to 52.6%.

First: CC(C)CN1CC[C@@H]2[C@@H]1CCN2C(=O)N1CCCC1
Second: CC(C)CCC1=NC2(CCN(C(=O)N3CCN(C)CC3)CC2)C(=O)N1
The INHIBITION of the first is higher: 31.9% for the first, -23.5% for the second.

Compared with `CN(C)CC(=O)N1C[C@@H]2CC[C@H](Oc3ccccc3)[C@@H]2C1`, `CN(C)C[C@H]1OC[C@@H]2CCN(C(=O)c3ccc[nH]3)C[C@@H]21` is higher in INHIBITION: -21.4% for the first, 29.8% for the second.

First: COc1cccc(CN(C)S(=O)(=O)N2CCOCC2)c1
Second: COc1cccc(CC2CN(C3CCN(C(C)=O)CC3)CCO2)c1 (configuration not stated)
The INHIBITION of the first is higher: 34.7% for the first, 1.81% for the second.

First: Cc1nn(C)c(N(C)C)c1CNCc1cccnc1N1CCOCC1
Second: Cc1cc(C(=O)NCc2cnn(C)c2C)nc(N2CCCCCC2)n1
The INHIBITION of the first is lower: -69.3% for the first, -7.53% for the second.

Compared with `O=C(NC1CC1)[C@@H]1CN(Cc2ccc3c(c2)OCO3)C[C@H]2OCC[C@H]21`, `CO[C@H]1CN(Cc2ccc(F)c(F)c2)C[C@@]12CCCO2` is higher in INHIBITION: 13.7% for the first, 35.2% for the second.

First: CC(CC#N)N(C)Cc1ccccc1Cl (configuration not stated)
Second: CCC(C)N(Cc1c[nH]c(C)n1)Cc1ccccc1Cl (configuration not stated)
The INHIBITION of the first is lower: 38.5% for the first, 41% for the second.

First: CCC(C)N(Cc1cc(C)n[nH]1)Cc1ccccc1Cl (configuration not stated)
Second: O=C1CCC(=O)N1c1nn(Cc2ccccc2Cl)cc1Cl
The INHIBITION of the first is higher: 79% for the first, 20.4% for the second.

Compared with `CNC(=O)NC(=O)CN1CCc2c(Br)ccc(F)c2C1`, `CCn1cc(NS(=O)(=O)c2ccc(Br)s2)c(C(N)=O)n1` is higher in INHIBITION: -34.8% for the first, 61.6% for the second.

First: COc1ccccc1CCNC(=O)CNCC1CN(C)CCO1 (configuration not stated)
Second: CCOC(=O)CCNC(=O)N1CCOC(Cc2cccc(OC)c2)C1 (configuration not stated)
The INHIBITION of the first is lower: 11% for the first, 53.7% for the second.

Compared with `COc1ccc(-c2c(C)nn3c(=N)c(C#N)n[nH]c23)cc1OC`, `COc1ccc(-c2c(C)nn3c(=N)c(C#N)n[nH]c23)cc1` is lower in INHIBITION: 85% for the first, 3.19% for the second.

Compared with `COc1ccc(-c2csc(N)c2C#N)cc1OC`, `COc1ccc(-c2nc(C#N)c(N(C)C)o2)cc1OC` is lower in INHIBITION: 1.58% for the first, -34.9% for the second.

First: CCc1nn2c(=N)c(C#N)n[nH]c2c1-c1ccc(OC)cc1
Second: COc1ccc(-c2c(C(C)C)nn3c(=N)c(C#N)n[nH]c23)cc1
The INHIBITION of the first is lower: 22.9% for the first, 53.1% for the second.

Going from `Cc1noc(C2CCC3(CCN(C(=O)c4cnn(C)c4)CC3)O2)n1` (configuration not stated) to `COc1cnc(C2(O)CCN(C(=O)c3cccnc3)CC2)c(OC)n1`, the INHIBITION rises from 44.1% to 60.8%.

Going from `CC(C)(NS(C)(=O)=O)c1nc(-c2ccc(F)c(F)c2)no1` to `Cc1cc(C)n(-c2ccc(C(C)NS(N)(=O)=O)cc2)n1` (configuration not stated), the INHIBITION rises from -7.02% to 37.1%.

Going from `Cc1nc(NC(=O)NC(CS(C)(=O)=O)c2ccccc2)sc1C` (configuration not stated) to `CC(C)S(=O)(=O)C(C)C(=O)NCc1ccccc1OCc1ccccc1` (configuration not stated), the INHIBITION rises from 35.1% to 42.5%.

Going from `Cc1nc(C2CCCNC2)cc(N(Cc2c(C)nn(C)c2C)C2CC2)n1` (configuration not stated) to `CC(C)N1CCC(c2n[nH]cc2S(C)(=O)=O)CC1`, the INHIBITION rises from -21.5% to -8.58%.

Going from `COc1cc(S(=O)(=O)N2CCc3ccc(Cl)cc32)cc(C(=O)O)c1OC` to `COc1cc(S(=O)(=O)N2CCc3cc(Br)ccc32)cc(C(=O)O)c1OC`, the INHIBITION rises from -11.4% to 62.6%.

Compared with `COc1cc(S(=O)(=O)N2CCc3ccccc32)cc(C(=O)O)c1OC`, `COc1ccccc1C(=O)N1CCC(O)(c2cccc(C)c2C)CC1` is lower in INHIBITION: 48.2% for the first, 24.2% for the second.

Compared with `CCOC(=O)CNC(=O)N1CCOC(Cc2ccc(OC)cc2)C1` (configuration not stated), `Cc1cnn(CC2CN(Cc3ccc(-n4cccn4)cc3)CCO2)c1` (configuration not stated) is higher in INHIBITION: -17.4% for the first, 40% for the second.

Compared with `CS(=O)(=O)c1ccc(NC(=O)N2C[C@H](O)[C@@H](N3CCOCC3)C2)cc1`, `O=C(Nc1ccc(-n2cccn2)cc1)N1C[C@H](O)[C@@H](N2CCOCC2)C1` is lower in INHIBITION: 67.5% for the first, 44.3% for the second.

Compared with `COCCS(=O)(=O)NC(C)c1ccc(-n2nc(C)cc2C)cc1` (configuration not stated), `Cc1cc(C)n(-c2ccc(C(C)NS(=O)(=O)CCCS(C)(=O)=O)cc2)n1` (configuration not stated) is lower in INHIBITION: 69.7% for the first, 47.4% for the second.

First: COCCN1CCC2(CC1)CN(CCn1cccn1)C(=O)CO2
Second: c1ccc(Cn2cccn2)c(CN2CCC3(CCCNC3)C2)c1 (configuration not stated)
The INHIBITION of the first is higher: 23.3% for the first, 4.87% for the second.

Going from `CN(CC(=O)N1CCN(c2cnccn2)CC1)c1ccc(Cl)cn1` to `CC(C)c1ncncc1C(=O)N1CCN(Cc2ccccn2)CC1`, the INHIBITION rises from -1.38% to 5.9%.

Going from `CCn1cc(NS(=O)(=O)c2ccc(Br)s2)c(C(=O)NCC(C)C)n1` to `CCn1cc(S(=O)(=O)N2CCN(S(=O)(=O)c3ccc(Br)s3)CC2)c(C)n1`, the INHIBITION rises from -0.217% to 24.2%.

Going from `Cc1cccc(-c2ccc(C(=O)N3CCN(C4CC4)CC3)c(=O)[nH]2)c1` to `Cc1cccc(C2(O)CCN(C(=O)c3ccc(N(C)C)cc3)CC2)c1C`, the INHIBITION rises from 21.8% to 33.1%.

First: Cc1cc2c(c(-c3cncc(C(=O)N4CCCC4)n3)c1)OC(CN)C2 (configuration not stated)
Second: NCC1Cc2cc(Cl)cc(-c3cncc(C(=O)N4CCCCC4)n3)c2O1 (configuration not stated)
The INHIBITION of the first is higher: 57.3% for the first, 24.8% for the second.

Going from `NCC1Cc2cc(-c3cncc(C(=O)N4CCCCC4)n3)cc(F)c2O1` (configuration not stated) to `COc1cnc(C2(O)CCN(C(=O)c3ccccn3)CC2)c(OC)n1`, the INHIBITION rises from 18.3% to 57.5%.

Compared with `CC(C)CCC1=NC2(CCN(C(=O)CN3CCCC3=O)CC2)C(=O)N1`, `CC(=O)CCC(=O)N1CCC2(CC1)N=C(CCC(C)C)NC2=O` is lower in INHIBITION: 82.4% for the first, -40.7% for the second.

First: CCOC(=O)N1CCC2(CC1)N=C(CCC(C)C)NC2=O
Second: COC(=O)N1CCC2(CC1)N=C(CCC(C)C)NC2=O
The INHIBITION of the first is lower: -65% for the first, 76.7% for the second.

Compared with `O=C(CN1CCCCC1=O)N1CCC2(CC1)[C@H](O)C[C@@H]2O`, `Cn1cccc1C(=O)N1CC[C@@]2(O)CCN(S(C)(=O)=O)C[C@H]2C1` is lower in INHIBITION: 44% for the first, 42.1% for the second.

First: Cc1cc(C(=O)Nc2cnn(CC(F)(F)F)c2)nc(N(C)C)n1
Second: Cc1cc(C(F)(F)F)nn1CC(C)C(=O)Nc1ccccn1 (configuration not stated)
The INHIBITION of the first is higher: 0.91% for the first, -22.2% for the second.

Compared with `Cc1cc(C)c(CNC(=O)NCC2COCCO2)c(=O)[nH]1` (configuration not stated), `CCOc1ncccc1CNC(=O)NC1CCOc2ccccc21` (configuration not stated) is higher in INHIBITION: 23.45% for the first, 52.5% for the second.

Compared with `CCc1ccc2c(c1)C(CCNC(=O)c1sccc1C)C(=O)N2` (configuration not stated), `CCc1ccc2c(c1)C(CCNC(=O)CCc1ccsc1)C(=O)N2` (configuration not stated) is lower in INHIBITION: 61.9% for the first, 26.7% for the second.

First: CCc1ccc2c(c1)C(CCNC(=O)CSC(F)(F)F)C(=O)N2 (configuration not stated)
Second: CCc1ccc2c(c1)C(CCNC(=O)Cc1ccc(F)cc1)C(=O)N2 (configuration not stated)
The INHIBITION of the first is lower: 40.6% for the first, 53.6% for the second.

First: CCc1ccc2c(c1)C(CCNC(=O)Cc1cccc(F)c1)C(=O)N2 (configuration not stated)
Second: COc1ncccc1CNC(=O)NC1CCOc2ccccc21 (configuration not stated)
The INHIBITION of the first is higher: 37.8% for the first, 29.6% for the second.

Compared with `CS(=O)(=O)N(Cc1ccon1)c1cccc(Br)c1`, `Cc1cccc(C2(O)CCN(C(=O)c3ccccn3)CC2)c1C` is higher in INHIBITION: -11.9% for the first, 57.8% for the second.

Going from `CC(c1ccccc1)n1cc2nc(N(C)C)[nH]cc-2c1=O` (configuration not stated) to `CC(C)Oc1ncccc1CNC(=O)NC1CCOc2ccccc21` (configuration not stated), the INHIBITION rises from 15.7% to 42.9%.

First: CNC(=O)[C@@H](c1ccccc1OC)N1CCC[C@H]1C(=O)N1CC[C@@H](O)C1
Second: COc1cnc(C2(O)CCN(C(=O)c3ccco3)CC2)c(OC)n1
The INHIBITION of the first is lower: -63.5% for the first, 29.3% for the second.

Going from `O=C(O)c1nnn(-c2ccc(OC(F)(F)F)cc2)c1-c1ccncc1` to `COc1cnc(C2(O)CCN(C(=O)c3ccncc3)CC2)c(OC)n1`, the INHIBITION rises from -22.1% to 37.5%.

Going from `COc1ccc(-n2cccn2)c(CN2CCC(O)(CO)CC2)c1` to `COc1ccc(-n2cccn2)c(CN2CCC3(CCCNC3)C2)c1` (configuration not stated), the INHIBITION falls from 21.2% to 13%.

Going from `c1cnn(Cc2ccc(CN3CCC4(CCCNC4)C3)cc2)c1` (configuration not stated) to `c1cnn(Cc2ccc(CN3CCC4(CCNCC4)C3)cc2)c1`, the INHIBITION rises from 3.96% to 60.3%.

Compared with `COc1ccc(-n2cccn2)c(CN2CCC3(CCNCC3)C2)c1`, `CCC(=O)N1CCC(O)(c2ncc(OC)nc2OC)CC1` is lower in INHIBITION: 53% for the first, 0.0932% for the second.

For `CC(C)CNc1nccc(-c2cnc3sc(Cl)cn3c2=O)n1`, the INHIBITION was 2.6%.
